Measurements reported in PubChem BioAssay.
The source made the active and inactive calls.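 How the source made its calls: active means visually confirmed hit in the image check and inhibition above 20%; inconclusive means visually confirmed hit but inhibition not above 20%; inactive means no visual hit in the image check.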

Assay: endothelial E-selectin expression blockers – imaging, HUVEC, immunofluorescence, MLSMR starter and 10KST1 sets, primary screen (AID 487);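 on inhibition: signal is fraction of cell area covered by stained E-selectin grains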;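 on nuclei count: 100% = median nuclei count of all wells on the same plate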
Conditions: HUVEC TNFalpha-induced E-selectin immunofluorescence imaging, at 2 µM; inhibition: stronger effect = higher value; nuclei count: measured here: cell number, toxicity

Row | SMILES | inhibition | nuclei count [%]
1 | Cc1cccc2sc(NC(=O)CN(C)S(=O)(=O)c3cccs3)nc12 | -1.7% (inactive) | 103
2 | CCOc1cc(NC(=O)c2ccco2)c(OCC)cc1NC(=O)Cc1cccc(OC)c1 | 22.4% (inactive) | 102
3 | CC(=O)Nc1c2c(nn1-c1ccc(C)cc1C)CSC2 | 33.7% (inactive) | 103
4 | CC(CC(=O)NC1CCSC1=O)c1ccccc1 (stereo not drawn) | -43.3% (inactive) | 124
5 | Cc1c(C(=O)O)c(-c2ccccc2)nn1-c1ccccc1 | -11.7% (inactive) | 127
6 | Cc1nnc(SCCn2c(Br)nc3c2c(=O)n(C)c(=O)n3C)s1 | -12% (inactive) | 109
7 | COc1ccccc1NC(=O)Cc1noc(CSc2cc(C)c3ccccc3n2)n1 | -160% (inactive) | 95.9
8 | COc1cccc2sc(NC(=O)c3ccc(S(=O)(=O)N4CCOCC4)cc3)nc12 | -21% (inactive) | 104
9 | C=CCN(C(=O)CNC(=O)c1ccco1)C(C(=O)NC1CCCCC1)c1ccccc1F (stereo not drawn) | 5.7% (inactive) | 101
10 | O=C(Nc1ccc(OC(=O)c2ccco2)cc1)c1ccco1 | 10.8% (inactive) | 101
11 | CCOc1ccc2ccccc2c1C(=O)N1CCN(c2ccccc2)CC1 | 44.7% (inactive) | 64.1
12 | Cc1ccc(C)c2[nH]c(=O)c(CCNC(=O)CC(C)(C)C)cc12 | 16.6% (inactive) | 90.8
13 | CC(=O)c1ccc(OCC(O)CN2CC(C)OC(C)C2)cc1 (stereo not drawn) | 0.4% (inactive) | 98.9
14 | O=c1[nH]c(SCc2ccccc2Cl)nc2c1CCCC2 | -49.4% (inactive) | 111
